Screening data (PubChem BioAssay)
ELG1 DNA repair – blocks ELG1-dependent DNA repair in HEK293T cells. HEK293T ELG1-luciferase reporter, luminescence, 16 h; DNA damage induced by 5-fluorouridine. Potency, µM (highest dose often 46.1 µM), for the others: at the highest dose activity change, negative = inhibition, hits mostly inhibitors. actives 2.3% (n = 330,000). AID 504467; also: % is scaled to controls: 0 for no effect and ±100 for the full control effect; nearly all actives have a fitted effect of over 55% in size
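Reporter activity after DNA damage by 5-fluorouridine is monitored. Compound-treated cells incubate 16 hr at 37 °C, then ONE-Glo is added for 30 min before luminescence reading.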
NPC1 promoter act – activates the NPC1 promoter; Huh7 NPC1 promoter luciferase reporter, 24 h; Potency, µM (highest dose often 9.22 µM), without a hit: at the highest dose activation, actives largely listed as activators; actives 2.4% (n = 320,000); also: % of control where 0% means no effect; nearly all actives have a fitted effect of over 60% in size
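Compounds in DMSO were transferred onto Huh7 NPC1-luciferase reporter cells pre-incubated 2 h; after 24 h at 37 °C, Amplite reagent was dispensed and luminescence recorded 10 min later.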
ELG1 genotox – induces genotoxicity in HEK293T cells with luciferase-tagged ELG1. HEK293T ELG1-luciferase reporter, luminescence, 16 h. Potency, µM (doses to about 46 µM), without a hit: at the top dose activity change, positive = activation, most hits filed as activators. actives 1.3% (n = 330,000); also: % of control where 0% means no effect; nearly all actives have a fitted effect of over 60% in size
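16 hr compound incubation (37 °C, 5% CO2) of HEK293T cells carrying luciferase-tagged ELG1; luciferase then measured by ONE-Glo luminescence after 30 min at RT.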
FLuc counter – inhibits or activates purified firefly luciferase, miR-21 counter-screen. P08659. purified FLuc, Km substrates, luminescence inhibition. Potency, µM (doses to about 57.5 µM), for the others: at the top dose activity change, negative = inhibition, most hits filed as inhibitors. actives 6.9% (n = 360,000);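 also: plate controls were vehicle for no effect and reference inhibitor for full effect; nearly all actives have a fitted effect of over 55% in size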
Target sequence (P08659 whole entry, looked up): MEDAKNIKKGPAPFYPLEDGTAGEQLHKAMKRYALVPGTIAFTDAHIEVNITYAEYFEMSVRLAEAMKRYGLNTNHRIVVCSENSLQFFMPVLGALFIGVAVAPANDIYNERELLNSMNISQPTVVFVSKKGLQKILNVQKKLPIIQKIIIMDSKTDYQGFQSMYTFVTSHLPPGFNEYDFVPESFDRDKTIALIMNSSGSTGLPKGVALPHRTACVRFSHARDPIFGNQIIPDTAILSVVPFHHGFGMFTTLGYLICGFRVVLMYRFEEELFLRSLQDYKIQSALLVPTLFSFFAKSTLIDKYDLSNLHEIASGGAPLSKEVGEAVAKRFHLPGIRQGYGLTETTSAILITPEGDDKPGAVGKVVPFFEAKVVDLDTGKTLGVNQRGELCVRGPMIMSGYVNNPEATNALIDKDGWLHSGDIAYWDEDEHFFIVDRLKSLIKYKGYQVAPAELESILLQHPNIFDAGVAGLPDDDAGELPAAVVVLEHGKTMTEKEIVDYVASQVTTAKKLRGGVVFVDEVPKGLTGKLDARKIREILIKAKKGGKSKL
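Purified P. pyralis luciferase, 10 nM final, with Km-level 10 uM D-luciferin and 10 uM ATP in 50 mM Tris acetate pH 7.5, 10 mM Mg acetate, 0.01% Tween-20, 0.05% BSA; 6-point qHTS titration about 60 µM downward; luminescence read.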
SMN2 splice up – increases expression of the SMN2 splice variant | Potency, µM (doses to about 46.1 µM), for the others: at the top dose activity change, positive = activation, hits mostly activators | AID 1458 | HEK293 SMN2-luciferase splicing reporter, luminescence, 30-36 h | actives 2.8% (n = 210,000); also: % of control where 0% means no effect; nearly all actives have a fitted effect of over 55% in size
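HEK293 cells carry an SMN2 […]–luciferase reporter in which exon 7 inclusion puts luciferase in frame. Cells were plated 10-12 h before compound addition, then incubated 30-36 h at 37C. ONE-Glo luminescence was read; sodium butyrate at 4.5 mM final served as control.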
Rab9 prom act – activates the Rab9 promoter; AID 485297; Potency, µM (doses to about 9.22 µM), for inactives: at the highest dose activation, negative = inhibition, actives largely listed as activators; actives 2.8% (n = 320,000); Huh7 Rab9 promoter-luciferase reporter, luminescence, 24 h; also: % of control where 0% means no effect; nearly all actives have a fitted effect of over 60% in size
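Rab9 promoter-driven luciferase in stably transfected Huh7 cells; 1500 cells/well rested 2 h, exposed to compound in DMSO for 24 h at 37 °C, 5% CO2. Luminescence read 10 min after adding luciferase reagent at ambient temperature.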
An asterisk follows results filed as active; u = inconclusive; x = no result given; [ ] = another dose, or the depositor's remark. This is a sample that favours compounds with a hit; in the whole collection about 9.2% have one here. Calls follow the shape of the dose curve; as a rule, active = well fitted curve in the direction sought with a large enough effect; inconclusive = small, poorly fitted or top-dose-only effect, or another doubt; inactive = no such curve, though single readings can be large; an effect the other way counts as inactive or inconclusive. Potency is read from the fitted curve at half-maximal effect.

SMILES | ELG1 DNA repair | NPC1 promoter act | ELG1 genotox | FLuc counter | SMN2 splice up | Rab9 prom act
O=C(CCC1N=C2c3ccccc3N=C(SCc3ccccc3Cl)N2C1=O)N1CCN(c2ccccc2)CC1 (stereo not drawn) | x | x | x | -1% | -4% | x
O=C(NCC(c1cccs1)S(=O)(=O)c1ccccc1)c1ccc(C(F)(F)F)cc1 (stereo not drawn) | x | x | x | 2% | x | x
O=C(Cn1nnc(-c2cccs2)n1)N1CCOCC1 | 22% | -3% | 13% | 0% | -1% | 4%
O=C1c2ccccc2CCC12N=NCC2c1ccccc1 (stereo not drawn) | u | -5% | 2% | 17µM* | -15% | -5%
N#C/C(=C\c1ccc(-c2ccc(C(=O)O)cc2)o1)C(=O)Nc1ccccc1C(=O)O | x | x | x | 13µM* | -5% | x
COc1cc(C(=O)Oc2ccc(/C=N/NC(=O)c3ccncc3)cc2)cc(OC)c1OC | 6% | -15% | -3% | 5% | x | -1%
COc1ccc(Cl)cc1NC(=O)CSc1nnc2[nH]c(=O)cc(C)n12 | x | x | x | 5% | x | x
Cc1ccc2c(c1)N(CC(=O)NC1CCCC(C)C1C)C(=O)c1cccnc1O2 (stereo not drawn) | 5% | -1% | -4% | 1% | x | 6%
O=C(O)c1cccc(-c2nnn(Cc3ccccc3)n2)c1 | u | 1.4µM* | 13% | 11µM* | 2.5µM* | 0.71µM*
O=C(NCc1ccco1)c1sc2cc(Cl)ccc2c1Cl | u | 13% | 11% | u | u | 3%
COC(=O)c1ccc2[nH]c3c(c2c1)CC(C)CC3 (stereo not drawn) | u | 20% | u | 12µM* | x | 11%
C(/C=C/c1ccco1)=N/N1CCN(c2ccccc2)CC1 | u | 1.6µM* | u | 8.5µM* | u | 3.5µM*
O=C(N/N=C/c1ccc(Cl)cc1)C(=O)N1CCCCCC1 | 5% | -2% | 1% | -4% | x | -1%
Oc1ccc(/C=N/N2CCCCC2)c(O)c1 | u | u | u | 19µM* | x | -5%[1.84 µM]
COC[C@@H](O)[C@@H](OC)[C@H](OC)[C@H](Cc1c(OC)cc(OC)cc1OC)OC | x | x | x | x | 5% | x
Nc1c(-c2cccs2)cnc2c(-c3ccc(F)cc3)cnn12 | u | 0.45µM* | 2.6µM* | 0.48µM* | x | 0.35µM*
O=C(NCC(c1cccs1)N1CCOCC1)c1cn(-c2ccccc2)nc1-c1ccccc1 (stereo not drawn) | u | -3% | -9% | -27% | x | -6%
CC1CC(C)CN(CC(=O)Nc2ccc3c(c2)OCCO3)C1 (stereo not drawn) | u | u | u | 15µM* | -32% | u
c1cncc(-c2nc3c(ccc4ccccc43)[nH]2)c1 | u | u | 7% | 11µM* | 8% | u
CCc1c(C)sc(NC(=O)c2cccs2)c1C#N | u | u | u | 7.6µM* | 11µM* | u
CCCCOc1ccc(Cc2cnc(N)nc2N)cc1 | -15% | 14% | -6% | -6% | x | 2%
CCCOC1CCCN(C(=O)c2cc(COc3c(F)cccc3F)on2)C1 (stereo not drawn) | u | 2.8µM* | u | 12µM* | x | 2.2µM*
Cc1nn(C(=O)COc2ccccc2Br)c(C)c1Sc1ccccc1 | x | x | x | -12% | -7% | x
Cc1ccccc1NC(=O)c1ccc2ccccc2c1 | u | u | u | 15µM* | x | u
Cc1cccc(C(=O)Oc2ccc3ccc(O)cc3c2)c1 | -25% | 8% | 1% | 24µM* | x | 0%
C/C(=C\c1ccc(Br)cc1)C(=O)c1c(C)cc(C)[nH]c1=O | 15µM* | -2% | -10% | 1% | x | -1%
O=C1C(=O)N(CCN2CCOCC2)C(c2cccnc2)/C1=C(/O)c1ccc(Cl)cc1 (stereo not drawn) | 7% | -2% | -1% | 1% | 2% | -1%
